Source: PubChem BioAssay (NCATS)
Inconclusive results are not listed. A call without a number means that no potency is given here. Active and inactive are the calls of the source. Calls come from the whole dose curve; as a rule, active = well fitted inhibition curve with a large enough effect; inconclusive = small, poorly fitted or top-dose-only effect; inactive = flat fitted curve, though single readings scatter. Peptide text beside a SMILES is read from it.

These molecules were tested on ATS95 (assay: qHTS profiling for inhibitors of Plasmodium falciparum proliferation (AID 504749; note: nearly all actives have a fitted effect of over 60% in size)). Conditions: P. falciparum in erythrocytes, SYBR Green DNA, 72 h; series mostly up to 12.8 µM.
Outline: (§1)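 Infected RBCs, 0.3% parasitemia/2.5% Hct final; cpd 72 h, 37 C, 5% CO2; lysis buffer with saponin/triton/SYBR Green I, o/n RT dark; FI 485/535; norm. to artemisinin (0.29 uM) and DMSO.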
Potency is the fitted concentration of half-maximal effect.

For `CCC(C)C(=O)OC1CCC=C2C=CC(C)C(CCC3CC(O)CC(=O)O3)[C@@H]21` (some centres undefined), which Potency is on record?
The Potency was “inactive”.

`C[C@]1(c2ccccc2)OC(C(=O)O)=CC1=O` was tested. Which Potency did it give?
Its Potency is “inactive”.

`OCC1OC([S-])[C@H](O)C(O)C1O.[Au+]` (some centres undefined) was tested. Which Potency did it give?
Its Potency is “inactive”.

For `COC(=O)N/N=C/C1=C[N+](=O)c2ccccc2[N+]1=O`, which Potency is on record?
The Potency was “inactive”.

`CN1CC(=O)N=C1N` was tested. Which Potency did it give?
The Potency was “inactive”.

With `CNC1CC(N)[C@H](O)[C@@H](O[C@@H]2OC(CO)C3OC4(OC(C(N)CO)C(O)C(O)C4O)O[C@@H]3[C@H]2O)C1O` (some centres undefined) as the molecule, how does the Potency read?
Its Potency is “inactive”.

Which Potency does the source give for `COC1C=CO[C@@]2(C)Oc3c(C)c(O)c4c(O)c(c(C=NN5CCN(C)CC5)c(O)c4c3C2=O)NC(=O)/C(C)=C\C=CC(C)C(O)[C@@H](C)C(O)C(C)[C@H](OC(C)=O)C1C` (some centres undefined) here?
The Potency was 2510 nM (active).

For `CC(=O)N[C@@H]1C(O)OC(CO)C(O)C1O` (some centres undefined), which Potency is on record?
The Potency was “inactive”.

Which Potency does the source give for `CCC(CCC(C)C1CCC2C3CC=C4CC(O)CC[C@@]4(C)C3CC[C@@]12C)C(C)C` (some centres undefined) here?
Its Potency is “inactive”.

For `O=C1OC(CO)C(O)C(O)C1O` (centres undefined), which Potency is on record?
The Potency was “inactive”.

How did the Potency turn out when `COc1ccc(CC(N)C(=O)NC2C(CO)OC(n3cnc4c(N(C)C)ncnc43)C2O)cc1` (centres undefined) was run?
The Potency was 1000 nM (active).

With `CCCC(=O)O[C@]1(C(=O)CO)CCC2[C@@H]3CCC4=CC(=O)CC[C@]4(C)C3C(O)C[C@]21C` (some centres undefined) as the molecule, how does the Potency read?
The Potency was “inactive”.

With `COC(=O)C(Cc1ccccc1)NC(=O)C(N)CC(=O)O` (stereo not drawn) (H-Asp-Phe-OMe; configuration not given here) as the molecule, how does the Potency read?
The Potency was “inactive”.

For `CC[C@@]12CCCN3CCc4c(n(c5ccccc45)[C@](O)(C(=O)OC)C1)C32` (some centres undefined), which Potency is on record?
Its Potency is “inactive”.

With `CC1(C)SC2C(N3C(=O)C(c4ccccc4)NC3(C)C)C(=O)N2C1C(=O)O` (centres undefined) as the molecule, how does the Potency read?
Its Potency is “inactive”.

How did the Potency turn out when `CC1CCC(C(C)C)C(=O)C1` (centres undefined) was run?
Its Potency is “inactive”.

For `CC(=O)N[C@H](CC(C)C)C(=O)O`, which Potency is on record?
Its Potency is “inactive”.

With `CC(C)C1CCC(C(=O)NC(Cc2ccccc2)C(=O)O)CC1` (centres undefined) as the molecule, how does the Potency read?
Its Potency is “inactive”.

How did the Potency turn out when `COc1ccc2cc(C(C)CO)ccc2c1` (centres undefined) was run?
Its Potency is “inactive”.

With `COc1ccc2cc1Oc1ccc(cc1)CC1c3c(cc4c(c3Oc3cc5c(cc3OC)CCN(C)C5C2)OCO4)CCN1C` (centres undefined) as the molecule, how does the Potency read?
The Potency was 4470 nM (active).

For `CNC1C(OC2C(O[C@@H]3C(O)C(O)[C@@H](N=C(N)N)C(O)C3N=C(N)N)OC(C)[C@@]2(O)CO)OC(CO)C(O)C1O` (some centres undefined), which Potency is on record?
The Potency was “inactive”.

With `CC1C2CCC3C4CC=C5CC(N(C)C)CC[C@@]5(C)C4CC[C@@]32CN1C` (some centres undefined) as the molecule, how does the Potency read?
The Potency was “inactive”.

For `C[C@]12C=CC(=O)C=C1CCC1C2C(O)C[C@]2(C)C1CC[C@]2(O)C(=O)CO` (some centres undefined), which Potency is on record?
Its Potency is “inactive”.

Which Potency does the source give for `COc1ccc2c(c1)N(C[C@@H](C)CN(C)C)c1ccccc1S2` here?
The Potency was “inactive”.

For `CCOC(=O)C1=CC(OC(CC)CC)C(NC(C)=O)C(N)C1` (centres undefined), which Potency is on record?
The Potency was “inactive”.

For `CN(C)CCc1c[nH]c2ccc(CC3COC(=O)N3)cc12` (centres undefined), which Potency is on record?
The Potency was “inactive”.

How did the Potency turn out when `NCC1CCC(N)C(O[C@@H]2C(O)[C@H](O[C@H]3OC(CO)C(O)C(N)C3O)[C@@H](N)C[C@H]2N)O1` (some centres undefined) was run?
The Potency was “inactive”.

`OCC1O[C@H](OC2C(CO)O[C@@](O)(CO)C2O)C(O)C(O)C1O` (some centres undefined) was tested. Which Potency did it give?
The Potency was “inactive”.

With `CC1(C)OC2CO[C@]3(COS(N)(=O)=O)OC(C)(C)OC3C2O1` (some centres undefined) as the molecule, how does the Potency read?
Its Potency is “inactive”.

`CC(=O)OC1CCC2C3CCc4cc(O)ccc4C3CCC12C` (centres undefined) was tested. Which Potency did it give?
The Potency was “inactive”.

For `CN(C)CCCOC1C(C(O)CO)OC2OC(C)(C)O[C@@H]21` (some centres undefined), which Potency is on record?
Its Potency is “inactive”.

Which Potency does the source give for `COc1cc(C2c3cc4c(cc3C(O[C@@H]3OC5COC(c6cccs6)OC5C(O)C3O)C3COC(=O)C23)OCO4)cc(OC)c1O` (some centres undefined) here?
Its Potency is 2510 nM (active).

The molecules below were run on C2A in the same assay as above. Conditions: P. falciparum in erythrocytes, SYBR Green DNA, 72 h; series mostly up to 12.8 µM.
Outline: as §1

Which Potency does the source give for `CCC(C)C(=O)OC1CCC=C2C=CC(C)C(CCC3CC(O)CC(=O)O3)[C@@H]21` (some centres undefined) here?
The Potency was “inactive”.

Which Potency does the source give for `C[C@]1(c2ccccc2)OC(C(=O)O)=CC1=O` here?
The Potency was “inactive”.

`OCC1OC([S-])[C@H](O)C(O)C1O.[Au+]` (some centres undefined) was tested. Which Potency did it give?
The Potency was “inactive”.

For `COC(=O)N/N=C/C1=C[N+](=O)c2ccccc2[N+]1=O`, which Potency is on record?
The Potency was “inactive”.

For `CN1CC(=O)N=C1N`, which Potency is on record?
Its Potency is “inactive”.

`CNC1CC(N)[C@H](O)[C@@H](O[C@@H]2OC(CO)C3OC4(OC(C(N)CO)C(O)C(O)C4O)O[C@@H]3[C@H]2O)C1O` (some centres undefined) was tested. Which Potency did it give?
The Potency was “inactive”.

`COC1C=CO[C@@]2(C)Oc3c(C)c(O)c4c(O)c(c(C=NN5CCN(C)CC5)c(O)c4c3C2=O)NC(=O)/C(C)=C\C=CC(C)C(O)[C@@H](C)C(O)C(C)[C@H](OC(C)=O)C1C` (some centres undefined) was tested. Which Potency did it give?
Its Potency is 8910 nM (active).

`CC(=O)N[C@@H]1C(O)OC(CO)C(O)C1O` (some centres undefined) was tested. Which Potency did it give?
The Potency was “inactive”.

How did the Potency turn out when `CCC(CCC(C)C1CCC2C3CC=C4CC(O)CC[C@@]4(C)C3CC[C@@]12C)C(C)C` (some centres undefined) was run?
Its Potency is “inactive”.

`O=C1OC(CO)C(O)C(O)C1O` (centres undefined) was tested. Which Potency did it give?
The Potency was “inactive”.

For `COc1ccc(CC(N)C(=O)NC2C(CO)OC(n3cnc4c(N(C)C)ncnc43)C2O)cc1` (centres undefined), which Potency is on record?
Its Potency is 891 nM (active).

With `CCCC(=O)O[C@]1(C(=O)CO)CCC2[C@@H]3CCC4=CC(=O)CC[C@]4(C)C3C(O)C[C@]21C` (some centres undefined) as the molecule, how does the Potency read?
Its Potency is “inactive”.

With `COC(=O)C(Cc1ccccc1)NC(=O)C(N)CC(=O)O` (stereo not drawn) (H-Asp-Phe-OMe; configuration not given here) as the molecule, how does the Potency read?
The Potency was “inactive”.

Which Potency does the source give for `CC[C@@]12CCCN3CCc4c(n(c5ccccc45)[C@](O)(C(=O)OC)C1)C32` (some centres undefined) here?
Its Potency is “inactive”.

Which Potency does the source give for `CC1(C)SC2C(N3C(=O)C(c4ccccc4)NC3(C)C)C(=O)N2C1C(=O)O` (centres undefined) here?
Its Potency is “inactive”.

With `CC1CCC(C(C)C)C(=O)C1` (centres undefined) as the molecule, how does the Potency read?
Its Potency is “inactive”.

`CC(=O)N[C@H](CC(C)C)C(=O)O` was tested. Which Potency did it give?
The Potency was “inactive”.

With `CC(C)C1CCC(C(=O)NC(Cc2ccccc2)C(=O)O)CC1` (centres undefined) as the molecule, how does the Potency read?
The Potency was “inactive”.

For `COc1ccc2cc(C(C)CO)ccc2c1` (centres undefined), which Potency is on record?
The Potency was “inactive”.

How did the Potency turn out when `COc1ccc2cc1Oc1ccc(cc1)CC1c3c(cc4c(c3Oc3cc5c(cc3OC)CCN(C)C5C2)OCO4)CCN1C` (centres undefined) was run?
Its Potency is 11200 nM (active).

How did the Potency turn out when `CNC1C(OC2C(O[C@@H]3C(O)C(O)[C@@H](N=C(N)N)C(O)C3N=C(N)N)OC(C)[C@@]2(O)CO)OC(CO)C(O)C1O` (some centres undefined) was run?
The Potency was “inactive”.

Which Potency does the source give for `CC1C2CCC3C4CC=C5CC(N(C)C)CC[C@@]5(C)C4CC[C@@]32CN1C` (some centres undefined) here?
Its Potency is “inactive”.

How did the Potency turn out when `C[C@]12C=CC(=O)C=C1CCC1C2C(O)C[C@]2(C)C1CC[C@]2(O)C(=O)CO` (some centres undefined) was run?
Its Potency is “inactive”.

For `COc1ccc2c(c1)N(C[C@@H](C)CN(C)C)c1ccccc1S2`, which Potency is on record?
The Potency was “inactive”.

Which Potency does the source give for `CCOC(=O)C1=CC(OC(CC)CC)C(NC(C)=O)C(N)C1` (centres undefined) here?
Its Potency is “inactive”.

With `CN(C)CCc1c[nH]c2ccc(CC3COC(=O)N3)cc12` (centres undefined) as the molecule, how does the Potency read?
Its Potency is “inactive”.

Which Potency does the source give for `NCC1CCC(N)C(O[C@@H]2C(O)[C@H](O[C@H]3OC(CO)C(O)C(N)C3O)[C@@H](N)C[C@H]2N)O1` (some centres undefined) here?
Its Potency is “inactive”.

For `OCC1O[C@H](OC2C(CO)O[C@@](O)(CO)C2O)C(O)C(O)C1O` (some centres undefined), which Potency is on record?
Its Potency is “inactive”.

`CC1(C)OC2CO[C@]3(COS(N)(=O)=O)OC(C)(C)OC3C2O1` (some centres undefined) was tested. Which Potency did it give?
The Potency was “inactive”.

Which Potency does the source give for `CC(=O)OC1CCC2C3CCc4cc(O)ccc4C3CCC12C` (centres undefined) here?
Its Potency is “inactive”.

For `CN(C)CCCOC1C(C(O)CO)OC2OC(C)(C)O[C@@H]21` (some centres undefined), which Potency is on record?
The Potency was “inactive”.

Which Potency does the source give for `COc1cc(C2c3cc4c(cc3C(O[C@@H]3OC5COC(c6cccs6)OC5C(O)C3O)C3COC(=O)C23)OCO4)cc(OC)c1O` (some centres undefined) here?
The Potency was 2240 nM (active).
